Screens deposited in PubChem by several laboratories.
Compounds with a hit are over-represented: about 2.1% of the library has one in this group of screens.
HDAC3 inh: human HDAC3 inhibition. O15379. recombinant HDAC3, fluorogenic peptide/trypsin coupled, fluorescence. inhibition, % at 8.3 µM. actives 0.15% (n = 320,000). AID 2718; in the data active = inhibition above about 26%, passing the limit was not always enough
Target sequence (O15379 whole entry, looked up): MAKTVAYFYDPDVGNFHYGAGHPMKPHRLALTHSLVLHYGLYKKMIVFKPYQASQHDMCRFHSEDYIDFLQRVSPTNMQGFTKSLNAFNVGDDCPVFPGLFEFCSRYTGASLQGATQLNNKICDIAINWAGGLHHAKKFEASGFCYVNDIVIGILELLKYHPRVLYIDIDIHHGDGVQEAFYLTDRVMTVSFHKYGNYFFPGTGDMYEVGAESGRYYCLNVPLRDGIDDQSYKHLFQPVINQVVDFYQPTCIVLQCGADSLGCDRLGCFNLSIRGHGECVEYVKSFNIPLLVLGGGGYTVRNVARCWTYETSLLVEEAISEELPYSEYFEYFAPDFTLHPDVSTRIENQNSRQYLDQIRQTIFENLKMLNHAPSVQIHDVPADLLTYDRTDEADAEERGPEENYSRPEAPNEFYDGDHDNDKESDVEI
IDE act: activators of human insulin-degrading enzyme in cells | actives 0.073% (n = 340,000) | P14735 | activation, % at 5.96 µM | HEK cells, FAbeta-B cleavage, fluorescence polarization; 0% vehicle, 100% cell-free pure enzyme wells;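 active = activation above the mean of all tested compounds plus 3 SD, set per screening campaign, cut at about 17% in these data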
Mot1-301 SUMO: blocks SUMOylation pathway, rescuing yeast Mot1-301 growth; S. cerevisiae Mot1-301 growth rescue, ATP luminescence, 38.5C; percent above DMSO median, 100 means doubled; growth rescue, % at 18.8 µM; actives 1% (n = 320,000); AID 2716;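 active = every valid replicate shows activation above 250% relative to neutral control wells; inactive = the rest, any valid replicate at or below 250%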
LANA-H2A inh: blocks KSHV LANA binding to histone H2A/H2B; inhibition, % (no concentration beside the values); Q9QR71; actives 0.6% (n = 320,000); cell-free LANA-H2A/H2B peptide, fluorescence polarization; in the data active = inhibition mostly above about 10%, no sharp cut-off; inactive = mostly below about 6.7%
IDE inh: inhibitors of human insulin-degrading enzyme in cells; AID 434962; HEK cells, FAbetaB cleavage, fluorescence polarization; inhibition, % at 5.59 µM; actives 0.41% (n = 320,000);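 active = percent inhibition above the average of all tested compounds plus 3 SD, set per screening campaign, cut at about 16% in these data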;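 note: IDE supplied by intact live HEK cells; FP after avidin binding of uncleaved biotin substrate so inhibition keeps polarization high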
IDE inh confirm: cellular human IDE inhibition, confirmation; shares compounds with IDE inh; HEK cells, FAbetaB cleavage, fluorescence polarization; actives 51% (n = 1,200); AID 435028; inhibition, % at 5.59 µM;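 active = mean inhibition across triplicate wells above the cutoff set by the earlier primary insulin-degrading enzyme screen, cut at about 16% in these data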
HEK293 tox: HEK cell cytotoxicity, counter-screen for IDE inhibitors; inhibition, % at 5.59 µM; HEK293 cytotoxicity, ATP luminescence; shares compounds with IDE inh; AID 449730; actives 28% (n = 1,200); in the data active = inhibition above about 22%
Numbers stand for hits; – = inactive; · = no result given.

SMILES	HDAC3 inh	IDE act	Mot1-301 SUMO	LANA-H2A inh	IDE inh	IDE inh confirm	HEK293 tox
CC(=O)c1cccc(NC(=O)CCNC(=O)c2cccc(C)c2)c1	–	–	–	–	–	·	·
Cc1ccc(SC(C)c2nc(-c3ccncc3)no2)cc1 (stereo not given)	–	–	–	–	–	·	·
Cc1ccc(NCCCCO)cc1C	–	–	–	–	–	·	·
COc1ccc(OCCNC(=O)Nc2cc(F)c(F)cc2Cl)cc1	–	–	–	–	18	–	–
COC(=O)[C@@H]1CCCN1C(=O)c1ccc(OC2CCN(Cc3ccccn3)CC2)cc1	–	–	–	–	–	·	·
CCN(CC)c1ccc(/C=C2\CCC(/C=N/NC(=O)c3ccc(=O)n(C)c3)=C2N2CCOCC2)cc1	–	–	–	–	25	57	–
O=c1c2[nH]c3ccccc3c2ncn1CCCn1ccnc1	–	–	–	–	–	·	·
CN(C)S(=O)(=O)N1CCN(CC(O)COc2ccc(-c3ccccc3)cc2)CC1 (stereo not given)	–	–	–	–	17.5	–	–
